Measured values taken from publication PMC11006913.
Changes are numbered by the printed parent chain.

Key:
Assay in all cases: PBM; 200 nM protein, PBS
Conditions in all cases: dsDNA, one strand shown
CRX [1] = biological target: CRX (Homo sapiens, UniProt O43186 26-111)
ALX4 [2] = biological target: ALX4 (Homo sapiens, UniProt Q9H161 200-286)
ALX4 [3] = biological target: ALX4 (Homo sapiens, UniProt Q9H161 200-286, Q225E)
HOXA2 [4] = biological target: HOXA2 (Homo sapiens, UniProt O43364 129-215, R185T)
CRX [5] = biological target: CRX (Homo sapiens, UniProt O43186 26-111, E42D)
ALX1 [6] = biological target: ALX1 (Homo sapiens, UniProt Q15699 118-204, L144V)
HOXA2 [7] = biological target: HOXA2 (Homo sapiens, UniProt O43364 129-215, R185K)
ALX1 [8] = biological target: ALX1 (Homo sapiens, UniProt Q15699 118-204, L144R)
HOXA2 [9] = biological target: HOXA2 (Homo sapiens, UniProt O43364 129-215, Y150S)
CRX [10] = biological target: CRX (Homo sapiens, UniProt O43186 26-111, R41L)
ALX1 [11] = biological target: ALX1 (Homo sapiens, UniProt Q15699 118-204)
HOXA2 [12] = biological target: HOXA2 (Homo sapiens, UniProt O43364 129-215)
HOXA7 [13] = biological target: HOXA7 (Homo sapiens, UniProt P31268 116-202)
HOXA7 [14] = biological target: HOXA7 (Homo sapiens, UniProt P31268 116-202, W177C)
MSX2 [15] = biological target: MSX2 (Homo sapiens, UniProt P35548 130-214, R199I)
MSX2 [16] = biological target: MSX2 (Homo sapiens, UniProt P35548 130-214)
VAX1 [17] = biological target: VAX1 (Homo sapiens, UniProt Q5SQQ9 86-172)
MSX2 [18] = biological target: MSX2 (Homo sapiens, UniProt P35548 130-214, F161Y)
VAX1 [19] = biological target: VAX1 (Homo sapiens, UniProt Q5SQQ9 86-172, T142I)
VAX1 [20] = biological target: VAX1 (Homo sapiens, UniProt Q5SQQ9 86-172, K157R)
PROP1 [21] = biological target: PROP1 (Homo sapiens, UniProt O75360 56-141)
PROP1 [22] = biological target: PROP1 (Homo sapiens, UniProt O75360 56-141, R99H)
PROP1 [23] = biological target: PROP1 (Homo sapiens, UniProt O75360 56-141, F88S)
PRRX1 [24] = biological target: PRRX1 (Homo sapiens, UniProt P54821 80-166, F113S)
NKX2-6 [25] = biological target: T1, NKX2-6 (Homo sapiens, UniProt A6NCS4 118-204, R150C)
T1 sequence: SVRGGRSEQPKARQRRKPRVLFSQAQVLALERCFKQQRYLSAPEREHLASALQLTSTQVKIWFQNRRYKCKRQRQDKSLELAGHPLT

NKX2-6 [26] = biological target: T2, NKX2-6 (Homo sapiens, UniProt A6NCS4 118-204)
T2 sequence: T1 sequence with C33R

NKX2-6 [27] = biological target: T3, NKX2-6 (Homo sapiens, UniProt A6NCS4 118-204, F151L)
T3 sequence: T1 sequence with C33R, F34L

PRRX1 [28] = biological target: PRRX1 (Homo sapiens, UniProt P54821 80-166)
Chain of PRRX1 (Homo sapiens, UniProt P54821 80-166) (P54821 80-166): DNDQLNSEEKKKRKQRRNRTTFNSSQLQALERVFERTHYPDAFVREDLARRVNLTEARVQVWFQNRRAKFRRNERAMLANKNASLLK

Chain of ALX1 (Homo sapiens, UniProt Q15699 118-204, L144R) (Q15699 118-204 L144R): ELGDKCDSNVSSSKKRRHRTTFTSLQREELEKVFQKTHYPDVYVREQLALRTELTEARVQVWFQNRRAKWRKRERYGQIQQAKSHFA
Chain of ALX1 (Homo sapiens, UniProt Q15699 118-204, L144V) (Q15699 118-204 L144V): as the sequence (Q15699 118-204 L144R) above, with R27V counted along it
Chain of CRX (Homo sapiens, UniProt O43186 26-111) (O43186 26-111): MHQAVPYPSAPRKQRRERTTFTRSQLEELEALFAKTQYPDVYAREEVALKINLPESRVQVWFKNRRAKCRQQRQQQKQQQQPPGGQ
Chain of CRX (Homo sapiens, UniProt O43186 26-111, E42D) (O43186 26-111 E42D): as the sequence (O43186 26-111) above, with E17D counted along it
Chain of ALX4 (Homo sapiens, UniProt Q9H161 200-286) (Q9H161 200-286): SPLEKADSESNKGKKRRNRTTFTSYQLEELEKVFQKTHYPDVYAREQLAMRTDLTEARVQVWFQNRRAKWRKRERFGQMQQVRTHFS
Chain of CRX (Homo sapiens, UniProt O43186 26-111, R41L) (O43186 26-111 R41L): as the sequence (O43186 26-111) above, with R16L counted along it
Chain of ALX1 (Homo sapiens, UniProt Q15699 118-204) (Q15699 118-204): as the sequence (Q15699 118-204 L144R) above, with R27L counted along it
Chain of ALX4 (Homo sapiens, UniProt Q9H161 200-286, Q225E) (Q9H161 200-286 Q225E): as the sequence (Q9H161 200-286) above, with Q26E counted along it
Chain of PROP1 (Homo sapiens, UniProt O75360 56-141, R99H) (O75360 56-141 R99H): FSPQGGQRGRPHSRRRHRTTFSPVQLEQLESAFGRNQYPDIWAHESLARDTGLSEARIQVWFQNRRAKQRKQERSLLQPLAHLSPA
Chain of PROP1 (Homo sapiens, UniProt O75360 56-141, F88S) (O75360 56-141 F88S): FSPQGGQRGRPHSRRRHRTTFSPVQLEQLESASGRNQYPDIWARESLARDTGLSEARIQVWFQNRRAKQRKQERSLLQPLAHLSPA
Chain of VAX1 (Homo sapiens, UniProt Q5SQQ9 86-172) (Q5SQQ9 86-172): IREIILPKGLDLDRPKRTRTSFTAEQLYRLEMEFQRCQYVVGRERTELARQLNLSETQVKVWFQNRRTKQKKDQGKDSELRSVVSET
Chain of VAX1 (Homo sapiens, UniProt Q5SQQ9 86-172, K157R) (Q5SQQ9 86-172 K157R): as the sequence (Q5SQQ9 86-172) above, with K72R counted along it
Chain of VAX1 (Homo sapiens, UniProt Q5SQQ9 86-172, T142I) (Q5SQQ9 86-172 T142I): as the sequence (Q5SQQ9 86-172) above, with T57I counted along it
Chain of PROP1 (Homo sapiens, UniProt O75360 56-141) (O75360 56-141): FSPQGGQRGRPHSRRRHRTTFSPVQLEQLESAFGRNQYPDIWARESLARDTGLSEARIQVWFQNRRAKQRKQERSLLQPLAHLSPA
Chain of HOXA2 (Homo sapiens, UniProt O43364 129-215, R185K) (O43364 129-215 R185K): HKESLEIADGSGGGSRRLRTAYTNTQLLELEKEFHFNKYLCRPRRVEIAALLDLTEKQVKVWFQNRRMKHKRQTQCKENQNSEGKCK
Chain of PRRX1 (Homo sapiens, UniProt P54821 80-166, F113S) (P54821 80-166 F113S): as the sequence (P54821 80-166) above, with F34S counted along it
Chain of HOXA2 (Homo sapiens, UniProt O43364 129-215, Y150S) (O43364 129-215 Y150S): as the sequence (O43364 129-215 R185K) above, with Y22S, K57R counted along it
Chain of HOXA7 (Homo sapiens, UniProt P31268 116-202, W177C) (P31268 116-202 W177C): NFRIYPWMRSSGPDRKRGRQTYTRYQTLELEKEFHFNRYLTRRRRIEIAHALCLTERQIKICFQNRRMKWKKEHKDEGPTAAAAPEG
Chain of HOXA7 (Homo sapiens, UniProt P31268 116-202) (P31268 116-202): as the sequence (P31268 116-202 W177C) above, with C62W counted along it
Chain of HOXA2 (Homo sapiens, UniProt O43364 129-215, R185T) (O43364 129-215 R185T): as the sequence (O43364 129-215 R185K) above, with K57T counted along it
Chain of MSX2 (Homo sapiens, UniProt P35548 130-214) (P35548 130-214): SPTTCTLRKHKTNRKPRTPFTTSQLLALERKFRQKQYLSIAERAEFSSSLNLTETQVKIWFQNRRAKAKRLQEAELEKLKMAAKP
Chain of MSX2 (Homo sapiens, UniProt P35548 130-214, R199I) (P35548 130-214 R199I): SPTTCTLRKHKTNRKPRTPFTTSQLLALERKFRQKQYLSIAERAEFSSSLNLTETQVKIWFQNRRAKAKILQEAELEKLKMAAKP
Chain of MSX2 (Homo sapiens, UniProt P35548 130-214, F161Y) (P35548 130-214 F161Y): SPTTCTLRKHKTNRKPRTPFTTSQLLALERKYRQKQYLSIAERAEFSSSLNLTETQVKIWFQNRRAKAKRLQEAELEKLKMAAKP
Chain of HOXA2 (Homo sapiens, UniProt O43364 129-215) (O43364 129-215): as the sequence (O43364 129-215 R185K) above, with K57R counted along it

ACCGGGCG
binding signal (CRX [1]): 7.62 upbm affinity estimate (log intensity, higher = more binding, comparable within an allelic series)
binding signal (ALX4 [2]): 7.78 upbm affinity estimate (log intensity, higher = more binding, comparable within an allelic series)
binding signal (ALX4 [3]): 7.99 upbm affinity estimate (log intensity, higher = more binding, comparable within an allelic series)
binding signal (HOXA2 [4]): 6.76 upbm affinity estimate (log intensity, higher = more binding, comparable within an allelic series)
binding signal (CRX [5]): 7.73 upbm affinity estimate (log intensity, higher = more binding, comparable within an allelic series)
binding signal (ALX1 [6]): 6.09 upbm affinity estimate (log intensity, higher = more binding, comparable within an allelic series)
binding signal (HOXA2 [7]): 10.3 upbm affinity estimate (log intensity, higher = more binding, comparable within an allelic series)
binding signal (ALX1 [8]): 6.25 upbm affinity estimate (log intensity, higher = more binding, comparable within an allelic series)
binding signal (HOXA2 [9]): 10.3 upbm affinity estimate (log intensity, higher = more binding, comparable within an allelic series)
binding signal (CRX [10]): 7.79 upbm affinity estimate (log intensity, higher = more binding, comparable within an allelic series)
binding signal (ALX1 [11]): 6.19 upbm affinity estimate (log intensity, higher = more binding, comparable within an allelic series)
binding signal (HOXA2 [12]): 7.26 upbm affinity estimate (log intensity, higher = more binding, comparable within an allelic series)

AGCGTCCG
binding signal (CRX [1]): 8.29 upbm affinity estimate (log intensity, higher = more binding, comparable within an allelic series)
binding signal (HOXA7 [13]): 8.2 upbm affinity estimate (log intensity, higher = more binding, comparable within an allelic series)
binding signal (CRX [5]): 8.33 upbm affinity estimate (log intensity, higher = more binding, comparable within an allelic series)
binding signal (HOXA7 [14]): 8.37 upbm affinity estimate (log intensity, higher = more binding, comparable within an allelic series)
binding signal (CRX [10]): 8.29 upbm affinity estimate (log intensity, higher = more binding, comparable within an allelic series)

CACCGGAG
binding signal (CRX [1]): 8.14 upbm affinity estimate (log intensity, higher = more binding, comparable within an allelic series)
binding signal (ALX4 [2]): 8.15 upbm affinity estimate (log intensity, higher = more binding, comparable within an allelic series)
binding signal (ALX4 [3]): 8.15 upbm affinity estimate (log intensity, higher = more binding, comparable within an allelic series)
binding signal (CRX [5]): 8.3 upbm affinity estimate (log intensity, higher = more binding, comparable within an allelic series)
binding signal (CRX [10]): 8.27 upbm affinity estimate (log intensity, higher = more binding, comparable within an allelic series)

ATCAGTTA
binding signal (CRX [1]): 9.84 upbm affinity estimate (log intensity, higher = more binding, comparable within an allelic series)
binding signal (CRX [5]): 9.71 upbm affinity estimate (log intensity, higher = more binding, comparable within an allelic series)

CGCTCGCC
binding signal (CRX [1]): 7.99 upbm affinity estimate (log intensity, higher = more binding, comparable within an allelic series)
binding signal (CRX [5]): 8.05 upbm affinity estimate (log intensity, higher = more binding, comparable within an allelic series)
binding signal (MSX2 [15]): 9.42 upbm affinity estimate (log intensity, higher = more binding, comparable within an allelic series)
binding signal (ALX1 [6]): 6.31 upbm affinity estimate (log intensity, higher = more binding, comparable within an allelic series)
binding signal (ALX1 [8]): 6.41 upbm affinity estimate (log intensity, higher = more binding, comparable within an allelic series)
binding signal (MSX2 [16]): 9.46 upbm affinity estimate (log intensity, higher = more binding, comparable within an allelic series)
binding signal (VAX1 [17]): 6.87 upbm affinity estimate (log intensity, higher = more binding, comparable within an allelic series)
binding signal (MSX2 [18]): 9.5 upbm affinity estimate (log intensity, higher = more binding, comparable within an allelic series)
binding signal (VAX1 [19]): 7.1 upbm affinity estimate (log intensity, higher = more binding, comparable within an allelic series)
binding signal (CRX [10]): 8.16 upbm affinity estimate (log intensity, higher = more binding, comparable within an allelic series)
binding signal (ALX1 [11]): 6.39 upbm affinity estimate (log intensity, higher = more binding, comparable within an allelic series)
binding signal (VAX1 [20]): 7.05 upbm affinity estimate (log intensity, higher = more binding, comparable within an allelic series)

GAGGGCCC
binding signal (CRX [1]): 8.25 upbm affinity estimate (log intensity, higher = more binding, comparable within an allelic series)
binding signal (ALX4 [2]): 7.97 upbm affinity estimate (log intensity, higher = more binding, comparable within an allelic series)
binding signal (ALX4 [3]): 7.92 upbm affinity estimate (log intensity, higher = more binding, comparable within an allelic series)
binding signal (CRX [5]): 8.06 upbm affinity estimate (log intensity, higher = more binding, comparable within an allelic series)
binding signal (PROP1 [21]): 6.79 upbm affinity estimate (log intensity, higher = more binding, comparable within an allelic series)
binding signal (PROP1 [22]): 6.72 upbm affinity estimate (log intensity, higher = more binding, comparable within an allelic series)
binding signal (PROP1 [23]): 6.48 upbm affinity estimate (log intensity, higher = more binding, comparable within an allelic series)
binding signal (CRX [10]): 8.14 upbm affinity estimate (log intensity, higher = more binding, comparable within an allelic series)

CACCACGC
binding signal (CRX [1]): 8.26 upbm affinity estimate (log intensity, higher = more binding, comparable within an allelic series)
binding signal (PRRX1 [24]): 9.44 upbm affinity estimate (log intensity, higher = more binding, comparable within an allelic series)
binding signal (NKX2-6 [25]): 9.32 upbm affinity estimate (log intensity, higher = more binding, comparable within an allelic series)
binding signal (CRX [5]): 8.36 upbm affinity estimate (log intensity, higher = more binding, comparable within an allelic series)
binding signal (ALX1 [6]): 6.3 upbm affinity estimate (log intensity, higher = more binding, comparable within an allelic series)
binding signal (NKX2-6 [26]): 9.32 upbm affinity estimate (log intensity, higher = more binding, comparable within an allelic series)
binding signal (ALX1 [8]): 6.36 upbm affinity estimate (log intensity, higher = more binding, comparable within an allelic series)
binding signal (PROP1 [21]): 6.81 upbm affinity estimate (log intensity, higher = more binding, comparable within an allelic series)
binding signal (PROP1 [22]): 6.8 upbm affinity estimate (log intensity, higher = more binding, comparable within an allelic series)
binding signal (VAX1 [17]): 7.04 upbm affinity estimate (log intensity, higher = more binding, comparable within an allelic series)
binding signal (NKX2-6 [27]): 9.49 upbm affinity estimate (log intensity, higher = more binding, comparable within an allelic series)
binding signal (PROP1 [23]): 6.67 upbm affinity estimate (log intensity, higher = more binding, comparable within an allelic series)
binding signal (VAX1 [19]): 7.3 upbm affinity estimate (log intensity, higher = more binding, comparable within an allelic series)
binding signal (CRX [10]): 8.34 upbm affinity estimate (log intensity, higher = more binding, comparable within an allelic series)
binding signal (ALX1 [11]): 6.37 upbm affinity estimate (log intensity, higher = more binding, comparable within an allelic series)
binding signal (PRRX1 [28]): 9.04 upbm affinity estimate (log intensity, higher = more binding, comparable within an allelic series)
binding signal (VAX1 [20]): 7.04 upbm affinity estimate (log intensity, higher = more binding, comparable within an allelic series)
